This is an account of results in PubChem BioAssay.

Assay [1] can be described thus: HepG2 liver cancer cell viability effects, profiling panel, resazurin fluorescence, 24 h, PK04 Diversity Set (AID 1172). The note with it: higher = more signal.
Assay [2] in a line: basal S. cerevisiae growth modulation, no modifier, primary screen, OD600, strain BY4716, 24 h, basal condition (AID 1173). The note with it: OD600, 24 h, higher = more signal, called active from +8 up or from −8 down.
Assay [3] in a line: MM1S myeloma cell viability, profiling panel, resazurin fluorescence, basal, 24 h, PK04 Diversity Set (AID 1174). The note with it: higher = more signal, called active from +8 up or from −8 down.
The target of assay [4] is Dihydroorotate dehydrogenase (quinone), mitochondrial (Plasmodium falciparum (isolate 3D7)) (UniProt Q08210). As to the kind of experiment: PfDHODH enzyme inhibitors, primary screen, biochemical, C-terminal His tag, absorbance 600 nm (AID 1175).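 Also: recombinant parasite enzyme with a five histidine tag at its C terminus.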 Conditions: DCIP absorbance 600 nm, higher = more signal, called active from +8 up or from −8 down.
Dihydroorotate dehydrogenase (quinone), mitochondrial (Plasmodium falciparum (isolate 3D7)), sequence (Q08210 whole entry, looked up): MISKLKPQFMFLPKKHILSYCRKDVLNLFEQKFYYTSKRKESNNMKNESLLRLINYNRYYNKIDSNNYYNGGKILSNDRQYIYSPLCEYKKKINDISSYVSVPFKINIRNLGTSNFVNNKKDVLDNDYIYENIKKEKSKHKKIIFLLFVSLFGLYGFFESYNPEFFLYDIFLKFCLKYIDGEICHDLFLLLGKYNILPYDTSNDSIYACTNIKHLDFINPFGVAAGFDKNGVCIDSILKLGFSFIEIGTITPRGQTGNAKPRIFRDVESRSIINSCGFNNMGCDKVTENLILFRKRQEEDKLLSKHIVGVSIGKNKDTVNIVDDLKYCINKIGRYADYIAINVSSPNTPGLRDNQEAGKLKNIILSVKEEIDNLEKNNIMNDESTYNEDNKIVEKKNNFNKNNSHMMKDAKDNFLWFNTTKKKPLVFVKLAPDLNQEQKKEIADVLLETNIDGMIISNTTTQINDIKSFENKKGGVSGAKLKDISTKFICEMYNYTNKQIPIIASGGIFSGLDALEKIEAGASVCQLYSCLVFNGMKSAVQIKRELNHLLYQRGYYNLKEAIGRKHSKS
Assay [5] can be described thus: P. aeruginosa biofilm formation inhibitors, primary screen, strain PAO1, LB-PBS medium, absorbance 600 nm (AID 1176). The note with it: P. aeruginosa PAO1 growth/biofilm, A600, 12 h; higher = more signal.
Assay [6] can be described thus: S. cerevisiae RM11-1a growth modifiers, primary screen, strain RM11-1a, OD600, basal, 24 h (AID 1177).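 Also: cultures grown under basal conditions with no added stressor.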 The note with it: OD600, 24 h, higher = more signal, called active from +8 up or from −8 down.
Assay [7] in a line: E. coli acrAB mutant growth effects, primary screen, E. coli filamentation inducers, strain DRC39, OD650, 24 h (AID 1178).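 Also: growth measured as culture turbidity by optical density at 650 nm.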 The note with it: higher = more signal, called active from +8 up or from −8 down.
Assay [8] can be described thus: E. coli acrAB mutant growth effects, primary screen, E. coli filamentation inducers, strain DRC39, OD650, 48 h (AID 1179).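 Also: screen aims at cell division blockers that make cells filament.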 Conditions: E. coli DRC39 delta-acrAB growth, higher = more signal, called active from +8 up or from −8 down.
A short description of assay [9]: RPMI8226 myeloma cell viability, profiling panel, resazurin fluorescence, basal, 24 h, PK04 Diversity Set (AID 1180).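 Also: RPMI8826 multiple myeloma cell line at 5000 cells per well.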 The note with it: higher = more signal.
The target in assay [10] is E3 ubiquitin-protein ligase XIAP (Homo sapiens) (UniProt P98170). Put plainly: XIAP binders, primary screen, biophysical, small-molecule microarray, fluorescence 635 nm (AID 1181).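 Also: score merges 667 nm emission and signal to noise over triplicate slides.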 Conditions: small-molecule microarray binding, higher = more signal.
E3 ubiquitin-protein ligase XIAP (Homo sapiens), sequence (P98170 whole entry, looked up): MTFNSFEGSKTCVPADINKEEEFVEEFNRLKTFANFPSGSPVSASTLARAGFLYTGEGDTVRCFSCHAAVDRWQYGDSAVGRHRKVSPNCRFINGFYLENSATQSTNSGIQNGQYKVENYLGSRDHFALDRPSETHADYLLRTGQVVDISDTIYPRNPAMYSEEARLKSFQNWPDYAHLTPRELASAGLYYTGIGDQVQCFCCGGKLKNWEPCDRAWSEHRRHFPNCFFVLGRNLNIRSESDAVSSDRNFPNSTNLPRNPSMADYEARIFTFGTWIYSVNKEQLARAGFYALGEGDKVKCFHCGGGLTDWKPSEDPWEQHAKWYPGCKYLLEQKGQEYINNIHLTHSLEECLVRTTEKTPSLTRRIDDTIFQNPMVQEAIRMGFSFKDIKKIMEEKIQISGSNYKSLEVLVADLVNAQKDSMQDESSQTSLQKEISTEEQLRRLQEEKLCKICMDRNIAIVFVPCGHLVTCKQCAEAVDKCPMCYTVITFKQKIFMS
Assay [11] relates to XIP peptide (Xip251-270) binding. Put plainly: small-molecule binders of XIP peptide, primary screen, biochemical, small-molecule microarray, fluorescence 635/667 nm, 0.1 µg/mL protein (AID 1182). The note with it: fluorescent protein binding, 635 nm, higher = more signal, called active from +8 up or from −8 down.
Assay [12] has as its system XIP peptide (Xip251-270). Put plainly: small-molecule binders of XIP peptide, primary screen, biochemical, small-molecule microarray, fluorescence 635/667 nm, 0.5 µg/mL protein (AID 1183). Conditions: small-molecule microarray binding, fluorescence 635 nm; higher = more signal.
Assay [13] can be described thus: Plasmodium falciparum growth inhibition, primary screen, strain 3D7, DAPI fluorescence, 100 nL (AID 1184).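 Also: parasites grown inside human red blood cells in medium with human serum.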 Conditions: P. falciparum 3D7 growth, 3 d, higher = more signal.
For assay [14], the target named is Homeobox protein Hox-A13 (Mus musculus) (UniProt Q62424). Put plainly: inhibitors of HoxA13-DNA binding, primary screen, biochemical, fluorescence polarization, labeled oligonucleotide (AID 1185). Conditions: 15 min, higher = more signal, called active from +8 up or from −8 down.
Homeobox protein Hox-A13 (Mus musculus), sequence (Q62424 whole entry, looked up): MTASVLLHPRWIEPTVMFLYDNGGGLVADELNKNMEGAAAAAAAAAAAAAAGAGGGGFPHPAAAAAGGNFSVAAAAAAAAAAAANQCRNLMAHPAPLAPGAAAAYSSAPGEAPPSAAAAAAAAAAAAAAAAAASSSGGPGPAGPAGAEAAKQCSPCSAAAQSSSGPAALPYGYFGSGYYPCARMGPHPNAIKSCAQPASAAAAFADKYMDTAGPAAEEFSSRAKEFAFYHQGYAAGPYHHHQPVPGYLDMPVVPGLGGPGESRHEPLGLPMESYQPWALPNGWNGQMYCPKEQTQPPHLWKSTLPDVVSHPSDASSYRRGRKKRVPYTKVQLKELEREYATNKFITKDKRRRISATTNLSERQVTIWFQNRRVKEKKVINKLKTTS
Assay [15] is described as follows: inhibitors of hydroxyurea-induced Chk1 phosphorylation, primary screen, imaging, HeLa, phospho-Chk1 antibody, percent positive cells (AID 1186). The note with it: hydroxyurea-induced phospho-Chk1 immunofluorescence imaging, higher = more signal.
Assay [16] is described as follows: inhibitors of hydroxyurea-induced Chk1 phosphorylation, primary screen, imaging, HeLa, phospho-Chk1 nuclear intensity (AID 1187). The note with it: hydroxyurea-induced phospho-Chk1 immunofluorescence imaging, higher = more signal.

Molecules are shown by their SMILES. Calls of active or inactive are those of the source. Unless noted, no rule for the calls is given here.

In the case of `CN(C)C(=O)[C@]1(Cc2ccccc2N=[N+]=[N-])N=C(c2ccc(OCCCO)cc2)O[C@@H]1c1ccccc1CN=[N+]=[N-]`, the z-score in [1] is 2.37; in [2], -1.93 (inactive); in [3] it was -1.13 (inactive); in assay [5] it was -0.165 (inactive); in assay [6], -0.495 (inactive); in assay [7], 0.804 (inactive). Also, the z-score is 0.7 (inactive) in [8]; -0.997 in assay [9]; -2.48 in assay [13]; -4.68 (inactive) in assay [14]; -0.191 (inactive) in assay [15]; 0.269 (inactive) in [16]. Further, the composite z-score in [4] is -0.106 (inactive); in [10] it was 0.152; in assay [11] it was 0.304 (inactive); in [12] it was 0.312.

Take `C=CCN1C(=O)[C@@]2(O[C@@H](CCn3cc([C@H](O)c4ccccc4)nn3)[C@H]([Si](C)(C)c3ccc(OC)cc3)[C@H]2C)c2cc(NC(=O)c3ccc(OC)cc3)ccc21`: the z-score in [1] is -1.55; in [2] it was 0.336 (inactive); in assay [3], -2.19 (inactive); in assay [5], 0.389 (inactive); in assay [6], 2.42 (inactive); in [7] it was 0.628 (inactive). In addition, the z-score in [8] is 0.146 (inactive); in assay [9], -2.35; in assay [13], -2.7; in [14], -4.41 (inactive); in [15], 0.24 (inactive); in assay [16], -0.338 (inactive). For the same compound, the composite z-score in [4] is 0.874 (inactive); in [10] it was 0.176; in assay [11] it was 0.593 (inactive); in assay [12] it was 0.189.

On to `COCCOC(=O)N1C(=O)[C@@]2(c3cc(C#CCC(C(=O)OC)C(=O)OC)ccc31)[C@H](c1ccc(OCCO)cc1)N1[C@H](c3ccccc3)[C@H](c3ccccc3)OC(=O)[C@H]1[C@@H]2C(N)=O`, for which the z-score in assay [1] was 0.331; in assay [2] it was 1.87 (inactive); in assay [3] it was -0.22 (inactive); in [5] it was 2.32 (inactive); in assay [6], 2.34 (inactive); in [7], -0.102 (inactive). Further, the z-score is -0.554 (inactive) in assay [8]; -0.112 in assay [9]; -1.96 in [13]; -1.07 (inactive) in [14]; -0.154 (inactive) in assay [15]; 0.0321 (inactive) in assay [16]. Also, the composite z-score in assay [4] is -1.15 (inactive); in assay [10], 0.049; in assay [11], 0.335 (inactive); in assay [12] it was 0.803.

As to `C=C(COC)C(=O)CC[C@H](OC(=O)c1ccccc1-c1ccccc1C(=O)O)c1ccc(CO)o1`, the z-score in assay [1] is -0.45; in assay [2], 0.624 (inactive); in [3], -0.176 (inactive); in [5] it was 1.85 (inactive); in assay [6] it was 0.89 (inactive); in [7], -0.573 (inactive). The z-score in assay [8] is -0.399 (inactive); in assay [9] it was -0.178; in [13], 0.399; in assay [14], -6.22 (inactive); in [15], 0.44 (inactive); in assay [16], -0.37 (inactive). In addition, the composite z-score was -1.39 (inactive) in assay [4], 0.0402 in assay [10], 1.28 (inactive) in assay [11] and 0.393 in assay [12].

Take `CCCNC(=O)[C@@H]1c2ccccc2C(=O)N(CC23CC4CC(CC(C4)C2)C3)[C@H]1c1ccc(CO)cc1`: the z-score in assay [1] was -0.411; in assay [2], -0.774 (inactive); in assay [3], 0.411 (inactive); in assay [5], 0.718 (inactive); in [6] it was 0.987 (inactive); in assay [7], -0.0494 (inactive). The z-score in [8] is -0.501 (inactive); in assay [9], 0.748; in assay [13], -2.3; in assay [14], -4.87 (inactive); in assay [15], 0.118 (inactive); in assay [16], 0.0519 (inactive). The composite z-score in assay [4] is 0.627 (inactive); in assay [10], 1.94; in [11], 1.67 (inactive); in assay [12], 0.773.

On to `CN1C(=O)C2C=CC(C(O)c3ccc(F)cc3)N(N3CCCCC3)C2C1=O` (stereo not given), for which the z-score in [1] was -1.49; in assay [2], 1.62 (inactive); in assay [3] it was -1.78 (inactive); in assay [5], 1.41 (inactive); in assay [6] it was 1.42 (inactive); in [7], -1.02 (inactive). Besides, the z-score is -0.837 (inactive) in [8]; -1.79 in [9]; -0.0184 in assay [13]; -7.46 (inactive) in [14]; 0.64 (inactive) in assay [15]; -0.206 (inactive) in [16]. Further, the composite z-score in assay [4] was -0.555 (inactive); in assay [10] it was -0.0727; in assay [11] it was 0.612 (inactive); in assay [12] it was -0.635.

As for `COC(=O)[C@@]1(Cc2ccc(F)cc2)[C@H]2c3cc(C(=O)N(C)C)n(CCSCCO)c3C[C@H]2CN1C(=O)c1ccccc1`, the z-score is -0.234 in assay [1]; -0.0857 (inactive) in [2]; -0.42 (inactive) in assay [3]; 0.399 (inactive) in assay [5]; 0.0891 (inactive) in assay [6]; -0.514 (inactive) in assay [7]. Besides, the z-score in [8] is -0.32 (inactive); in assay [9] it was -0.107; in assay [13], -0.404; in assay [14], -4.76 (inactive); in assay [15], 0.511 (inactive); in assay [16], 0.469 (inactive). Besides, the composite z-score in assay [4] is -0.467 (inactive); in assay [10], -0.234; in assay [11], 0.235 (inactive); in [12], 0.0692.

For the compound `COc1ccc([Si](C)(C)[C@H]2[C@H](CCO)O[C@@]3(C(=O)N(Cc4cccc(N5CCOC5=O)c4)c4ccccc43)[C@@H]2C)cc1`, the z-score in assay [1] was -1.55; in [2], 1.34 (inactive); in assay [3], -4.67 (inactive); in assay [5] it was 2 (inactive); in assay [6] it was 4.7 (inactive); in [7], 0.803 (inactive). For the same compound, the z-score in assay [8] was 0.113 (inactive); in assay [9], -3.21; in assay [13], -2.79; in [14], -4.21 (inactive); in assay [15], -1.12 (inactive); in [16], -0.5 (inactive). The composite z-score in assay [4] is -0.287 (inactive); in assay [10] it was -0.0755; in [11], 0.154 (inactive); in [12] it was 0.687.

Turning to `COC(=O)[C@]1(Cc2ccccc2N=[N+]=[N-])N=C(c2ccc(OCCCO)cc2)O[C@@H]1c1ccccc1`, the z-score in assay [1] is -6.11; in assay [2] it was -1.69 (inactive); in assay [3], -8.86 (active); in assay [5], 0.783 (inactive); in assay [6] it was 1.53 (inactive); in assay [7], 2.06 (inactive). In addition, the z-score is 1.55 (inactive) in assay [8]; -7.19 in assay [9]; -1.44 in assay [13]; -2.09 (inactive) in assay [14]; -0.88 (inactive) in [15]; -1.26 (inactive) in assay [16]. The composite z-score in [4] is 0.106 (inactive); in assay [10], 0.007; in assay [11], 0.857 (inactive); in assay [12], 0.797.

For `COC(=O)[C@@]1(Cc2ccc(OC)cc2)[C@H]2c3cc(C(=O)N4CCCC4)n(CCc4ccc(O)c(OC)c4)c3C[C@H]2CN1C(=O)c1ccccc1`, the z-score is -0.21 in [1]; 0.768 (inactive) in assay [2]; -0.427 (inactive) in assay [3]; 0.467 (inactive) in [5]; 0.279 (inactive) in assay [6]; -0.744 (inactive) in assay [7]. Besides, the z-score was -0.939 (inactive) in assay [8]; -0.125 in assay [9]; -0.37 in assay [13]; -4.35 (inactive) in assay [14]; 0.219 (inactive) in assay [15]; 0.0055 (inactive) in [16]. For the same compound, the composite z-score in [4] was -0.474 (inactive); in assay [10] it was 0.659; in assay [11], 0.739 (inactive); in assay [12] it was -0.506.
